From PubChem BioAssay AID620 (Sanford-Burnham Center for Chemical Genomics, 2007)
Screen size: about 87,000 compounds; about 360 (0.41%) were called active. The entries come from a sample that favours actives as a whole. A number with no mark means an inactive call. Rule as the data show it: active = cytotoxicity above about 50%; inactive = the rest.

Assay: cytotoxicity in HT1080 fibrosarcoma cells, cell-based, fluorescence readout (AID 620);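 also: cells exposed to compound overnight then 4 h with Alamar Blue; 0% = vehicle DMSO and 100% = killing control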
Settings: HT1080 viability, at 10 µM, active compounds read high
`CCOC(=O)CNc1c(-c2ccccc2)nc2ccc(Cl)cn12` gave a cytotoxicity of 24.2%.
Work on `CN1CCN(C2=C(Cl)C(=O)C(c3cnc(N4CCCCC4)s3)=C(Cl)C2=O)CC1` yielded a cytotoxicity of 37.1%.
`CCc1ccc(C2(O)CC(C(F)(F)F)=NN2C(=O)Cc2ccc([N+](=O)[O-])cc2)cc1` (stereo not drawn) gave a cytotoxicity of 2.2%.
With `Cc1nc2c(cnn2-c2ccccc2Cl)c(=O)n1-c1ccc(N2CCC(C)CC2)cc1` the cytotoxicity was 0.5%.
`COc1ccc2nc(NC(=O)CCn3cccc3)sc2c1` showed a cytotoxicity of 2.1%.
Work on `COc1ccc(C(=O)N2CCN(C(=O)c3cc(OC)c(OC)c(OC)c3)CC2)cc1` yielded a cytotoxicity of -0.7%.
Compound `CC(CN1c2ccccc2Sc2ccccc21)N(C)C` (stereo not drawn) has a cytotoxicity of 11.7%.
For `CSc1nc2ccc(S(=O)(=O)N(C)C)cc2s1`, the cytotoxicity was -0.9%.
`Cc1nnc(SCCn2c(N3CCN(C)CC3)nc3c2c(=O)[nH]c(=O)n3C)s1` gave a cytotoxicity of -10.1%.
In the case of `COc1cc2c(cc1OC)C1C/C(=N\O)C(CC(C)C)CN1CC2` (stereo not drawn), the cytotoxicity is reported as -13.4%.
Compound `COc1ccc(NC(=O)C(CC(C)C)NC(=O)c2ccccc2C)cn1` (stereo not drawn) has a cytotoxicity of 0.6%.
In the case of `COCCn1c(SCC#N)nnc1-c1ccccc1`, the cytotoxicity is reported as 22.4%.
With `Nc1nonc1C(=O)NCCNCc1cc(Br)ccc1OCc1ccccc1F` the cytotoxicity was 99.7% (active).
Work on `COc1ccc(OC)c(N2CC(O)=C(c3nc4ccccc4s3)C2=N)c1` yielded a cytotoxicity of -5.7%.
For `Cc1ccc2c(c1)c(=O)c1c3n2CCN(C(=O)CCl)C3CC1` (stereo not drawn), the cytotoxicity was 102% (active).
Compound `COc1ccc(C(=O)c2ccc(Cl)cc2)c2ccccc12` has a cytotoxicity of -14.8%.
In the case of `Nc1c(C(=O)NCc2ccc3c(c2)OCO3)c2nc3ccccc3nc2n1CCCN1CCOCC1`, the cytotoxicity is reported as 52.9% (active).
For `O=C(CCn1c(=S)[nH]c2ccccc2c1=O)N1CCOCC1`, the cytotoxicity was -2.8%.
Compound `COc1ccc(CC(=O)NC2CCN(CC(=O)Nc3ccc4c(c3)OCCO4)CC2)cc1OC` has a cytotoxicity of -8.3%.
`COc1ccc(N/N=C(/Oc2ccc([N+](=O)[O-])cc2)C(C)=O)cc1` showed a cytotoxicity of 5.4%.
For `CC(C)=CCC/C(C)=C/CC(C)(C)CNCCN1CCNCC1`, the cytotoxicity was 56.1% (active).
For `COc1cc(C2=NOC(C(=O)NCc3ccco3)C2)cc(OC)c1OC` (stereo not drawn), the cytotoxicity was 54.4% (active).
`Nc1[nH]c(=S)[nH]c(=O)c1-c1ccccc1` gave a cytotoxicity of -5%.
Work on `COc1ccccc1-n1cnc2cc(NCc3ccccn3)ccc21` yielded a cytotoxicity of -10%.
With `O=C(NCc1cccs1)C1CCN(c2ccc(S(=O)(=O)N3CCOCC3)cc2Cl)CC1` the cytotoxicity was 67.8% (active).
With `CCS(=O)(=O)n1nc(-c2ccc(Cl)cc2)nc1N` the cytotoxicity was 0.1%.
With `CSc1nc(-c2ccccc2)nc2[nH]ccc(=O)c12` the cytotoxicity was 8.6%.
Compound `CCCCOC(=O)Cn1c(=N)n(CCN2CCOCC2)c2ccccc21` has a cytotoxicity of -3.2%.
Compound `COc1ccc(CC(=O)c2ccccc2C(=O)O)cc1` has a cytotoxicity of -0.2%.
With `COc1cccc2c(=O)n(CC(=O)NC3CCCC3)ccc12` the cytotoxicity was 2.2%.
Work on `CC(C)(C)c1ccc(C(=O)Nc2cnccn2)cc1` yielded a cytotoxicity of -0.1%.
In the case of `Cn1c(=O)[nH]c(=O)c2c1nc(CN1CCN(c3ccccc3F)CC1)n2CC(N)=O`, the cytotoxicity is reported as -7.3%.
With `Cc1cc(C(=O)COc2cccc(-n3cnnn3)c2)c(C)n1-c1ccccc1` the cytotoxicity was 27%.
In the case of `COc1ccc(S(=O)(=O)Cc2ccc(C(=O)N3CCN(c4cccc(C)c4)C(C)C3)o2)cc1` (stereo not drawn), the cytotoxicity is reported as 52.2% (active).
In the case of `Cc1cc2nc(NC3=NCN(CCCN4CCOCC4)CN3)nc(C)c2cc1C`, the cytotoxicity is reported as 4.7%.
Compound `COc1ccc(Cl)cc1N(CC(=O)Nc1ccccc1C(=O)NCc1ccco1)S(C)(=O)=O` has a cytotoxicity of 4.2%.
`COc1ccc(CC(=O)NCc2nnc(SCC(=O)N3CCN(c4ccccc4)CC3)n2C)cc1` gave a cytotoxicity of -7%.
`COCCCNC(=O)Cn1cc2c(n1)CCC(C)C2` (stereo not drawn) showed a cytotoxicity of -3.5%.
For `O=C(c1cccs1)N(Cc1ccco1)Cc1cc2ccccc2[nH]c1=O`, the cytotoxicity was -4.8%.
Work on `COc1cc2[nH]cc(C(=O)NCCc3ccccc3)c(=O)c2cc1OC` yielded a cytotoxicity of 5.3%.
With `CC(=O)c1cccc(OCC(=O)c2cc(C)n(-c3cc(C)on3)c2C)c1` the cytotoxicity was 63.5% (active).
Work on `Cc1cc(C)n(-c2nc3c(c(=O)[nH]c(=O)n3C)n2CCc2ccccc2)n1` yielded a cytotoxicity of 15.7%.
Compound `COc1ccc(C(=O)c2ccc(OC)c(OC)c2)cc1OC` has a cytotoxicity of 14.8%.
`Cc1cc(N2CCN(C(=O)c3ccco3)CC2)n2ncc(-c3ccccc3)c2n1` gave a cytotoxicity of 5.6%.
With `O=C(CSc1nc2ccccc2[nH]1)Nc1cc(C(F)(F)F)ccc1N1CCOCC1` the cytotoxicity was -2.4%.
Compound `Cc1ccc(S(=O)(=O)Nc2ccnc3ccccc23)cc1` has a cytotoxicity of 5.4%.
In the case of `O=C1C2CC=C(Cl)CC2C(=O)N1c1ncn[nH]1` (stereo not drawn), the cytotoxicity is reported as -1.3%.
In the case of `O=S(=O)(Nc1cccc2ncccc12)c1cccs1`, the cytotoxicity is reported as 85% (active).
With `Cc1cccc(NS(=O)(=O)c2cc(C(=O)N3CCN(C)CC3)ccc2C)c1` the cytotoxicity was -3.1%.
For `Cc1oc2c(c1C(=O)Nc1cccc(C(=O)O)c1)CCCC2`, the cytotoxicity was 9.3%.
`CCCN(C(=O)Cn1ncc2c(=O)oc3ccccc3c21)c1cccc(C)c1` showed a cytotoxicity of -2.3%.
With `CN(C)c1ccc(-c2nn3c(-c4ccc(Cl)cc4Cl)nnc3s2)cc1` the cytotoxicity was 52.2% (active).
Work on `CCCCCCCC(=O)OCC(O)CO` (stereo not drawn) yielded a cytotoxicity of -0.9%.
For `COc1ccc(N2CCN(C(=O)CN(Cc3ccc(Cl)cc3)S(C)(=O)=O)CC2)cc1`, the cytotoxicity was -6.4%.
In the case of `CC(=O)Nc1ccc(S(=O)(=O)N2CCCc3ccccc32)cc1`, the cytotoxicity is reported as 23.1%.
`N#CC1=C(N)Oc2cc(O)ccc2C1c1ccncc1` (stereo not drawn) gave a cytotoxicity of -6.2%.
In the case of `C=CC1C(N2CCOCC2)C(C)(C)S1(=O)=O` (stereo not drawn), the cytotoxicity is reported as 0.5%.
Compound `O=C(OCC(=O)N1CCN(c2ccccc2)CC1)C1=COCCO1` has a cytotoxicity of -8.1%.
`CCOC(=O)c1csc(NC(=O)C2CCCCC2)n1` gave a cytotoxicity of -6.3%.
With `CCOc1ccccc1NS(=O)(=O)c1ccc(Br)s1` the cytotoxicity was 20.7%.
With `O=C(NCC(c1cccs1)N1CCOCC1)c1ccc(Cl)s1` (stereo not drawn) the cytotoxicity was 62.9% (active).
In the case of `CC1=CC(C)(C)N(C(=O)CSc2nccn2C)c2cc(C)ccc21`, the cytotoxicity is reported as -6.8%.
With `COc1ccccc1-c1cc(C(=O)Nc2cccnc2)no1` the cytotoxicity was 58.1% (active).
In the case of `Cc1ccc(-c2cc(NC(=O)CCl)n(-c3ccccc3)n2)cc1`, the cytotoxicity is reported as 60.4% (active).
`CCOC(=O)/C(=C/Nc1ccccc1)[N+](=O)[O-]` gave a cytotoxicity of -10.2%.
With `CCSc1nnc(NC(=O)c2ccccn2)s1` the cytotoxicity was -11%.
Compound `Cc1ccc2nc(N/N=C\c3ccc([N+](=O)[O-])o3)nc(-c3ccccc3)c2c1` has a cytotoxicity of 13.6%.
In the case of `CC1=CC(C)(C)Nc2ccc(OC(=O)c3ccco3)cc21`, the cytotoxicity is reported as 59.2% (active).
In the case of `COc1cc(C2C(C#N)=C(N)Oc3cc(C)oc(=O)c32)cc2c1OCO2` (stereo not drawn), the cytotoxicity is reported as -1.5%.
Compound `CCC(C)NS(=O)(=O)c1ccc(-c2csnn2)s1` (stereo not drawn) has a cytotoxicity of -2.6%.
`CCN(CC)CC(=O)c1c[nH]c2ccccc12` showed a cytotoxicity of 3.6%.
For `COC(=O)c1c(N)sc(C(C)=O)c1C`, the cytotoxicity was -8.8%.
`CCOc1ccc(C2=Nn3c(nnc3-c3ccc(OC)cc3)SC2)cc1` showed a cytotoxicity of 38%.
`Cc1ccccc1NS(=O)(=O)c1cc(S(C)(=O)=O)ccc1Cl` showed a cytotoxicity of -10.1%.
Work on `Clc1ccc(C2=Nn3c(nnc3-c3n[nH]c4c3CCC4)SC2)cc1` yielded a cytotoxicity of 6.1%.
Work on `CCN(CC)C(=O)CN(C#N)c1nc(OC)nc(N(C)C)n1` yielded a cytotoxicity of 5.3%.
With `COC(=O)c1[nH]c2c(c1C)C(=O)CC(c1cccs1)C2` (stereo not drawn) the cytotoxicity was 58.6% (active).
Work on `CC(=O)c1ccc(NC(=O)C(Cc2ccccc2)NC(=O)c2ccco2)cc1` (stereo not drawn) yielded a cytotoxicity of 16.9%.
With `CCOC(=O)c1[nH]c2c(c1C)C(=O)CC(c1ccco1)C2` (stereo not drawn) the cytotoxicity was 66% (active).
With `Oc1ccc(CN2CCc3ccccc3C2)c2cccnc12` the cytotoxicity was 33.5%.
In the case of `Cc1ccc(NS(=O)(=O)c2ccccc2Cl)c2c1CC(C)(C)O2`, the cytotoxicity is reported as 62.3% (active).
Compound `CCOc1ccc(C(=O)Cc2ccc3oc(C(=O)O)cc3c2)c(O)c1` has a cytotoxicity of -8.8%.
With `COc1ccc(CC(=O)N2CCN(C(=O)c3ccco3)CC2)cc1` the cytotoxicity was 4.7%.
With `CC(=O)N1C(=O)C2(C(C#N)=C(N)Oc3n[nH]c(-c4ccccn4)c32)c2ccccc21` (stereo not drawn) the cytotoxicity was 6.9%.
For `COc1cc(NC(=O)C2CCCO2)c(C(=O)O)cc1OC` (stereo not drawn), the cytotoxicity was 6.7%.
In the case of `COc1ccc(C2CC(c3c(O)cc(C)oc3=O)=NCCS2)c(OC)c1` (stereo not drawn), the cytotoxicity is reported as 51.9% (active).
For `O=C(c1cccc(F)c1)N1CCN(Cc2c[nH]c3ccccc23)CC1`, the cytotoxicity was 2.4%.
For `COC(=O)c1ccccc1NC(=O)CSc1nc(-c2ccco2)cc(C(F)(F)F)n1`, the cytotoxicity was 52.3% (active).
Compound `Cc1cccc(-c2nnc3n2N=C(c2ccccc2)CS3)c1` has a cytotoxicity of 5.5%.
Compound `Cn1c(=O)[nH]c2sc3c(c2c1=O)CC(C)(C)OC3` has a cytotoxicity of 27.1%.
For `COC(=O)c1ccc(NC(=O)CSc2nc3cccnc3n2C)cc1`, the cytotoxicity was -2.4%.
With `Cc1c(C(=O)OCC(C)C)[nH]c2c1C(=O)CC(c1cccs1)C2` (stereo not drawn) the cytotoxicity was 66% (active).
Work on `COc1ccc(C2CC(=O)N3C(=C2C#N)SCC3(O)c2ccccc2)cc1` (stereo not drawn) yielded a cytotoxicity of 5.5%.
